# Tested on: ACVR2A
# Conditions: concentration: 1 μM, replicates: in singlicate; n = 1
# 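Further: KINOMEscan kinase panel screen.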
row,SMILES,%Inh
1,Cl.c1ccc(-c2ccc3c(Nc4ccc5[nH]ccc5c4)ccnc3c2)nc1 [GW440138],29%
2,Nc1n[nH]c2cnc(-c3ccccc3)cc12 [SB-642124],0%
3,CN(C)Cc1ccc(-c2ccc3c(Nc4ccc(Oc5ccccn5)cc4)ccnc3c2)o1 [GW567148],0%
4,CC(C)(C)c1ccc2nccc(Nc3cccc(O)c3)c2c1 [GW856795],26%
5,O=c1[nH]cc(-c2ccc(N3CCOCC3)cc2)c2sc(-c3cn[nH]c3)cc12 [GSK2276055],2%
6,O=C(Nc1n[nH]c2cc(-c3ccoc3)ccc12)C1CC1 [SB-738481],19%
7,CC(=O)N1CCN(c2ccc(Nc3nccc(-c4sc(C(C)C)nc4-c4cccc(NS(=O)(=O)c5cccc(Cl)c5)c4)n3)cn2)CC1 [GSK1660437],29%
8,COc1cc2c(cc1OCCN1CCNCC1)ncc1c3ccc(C#N)cc3[nH]c21,0%
9,CNC(=O)c1ccccc1Nc1nc(Nc2ccc(N3CCOCC3)cc2)ncc1Cl.Cl [GSK1576028],18%
10,Oc1cc(Nc2ccnc3cc(I)ccc23)ccc1F [GW552771],100%
11,COc1cccc(C2=C(Nc3ccc(Cl)c(C(=O)O)c3)C(=O)NC2=O)c1 [SB-390769],100%
12,O=C(Nc1cccc(-c2nn3ccccc3c2-c2ccnc(Nc3cccc(F)c3)n2)c1)c1c(F)ccc(F)c1Cl [GSK357952],16%
13,O=C(Nc1cccc(Oc2ccc3nc(NC(=O)C4CC4)cn3n2)c1)c1ccccc1C(F)(F)F,16%
14,CSc1cccc2c(-c3ccncn3)c(-c3ccc(F)cc3)nn12 [GW514786],0%
15,Cn1cc(-c2[nH]c3cc(NC(=O)[C@H](N)C4CCCCC4)cc4c3c2C=NNC4=O)cn1,81%
16,COc1ccc(CNC(=O)NC2CCN(c3ccnc(Nc4ccc(F)cc4)n3)CC2)cc1 [GSK1379788],0%
17,COc1cccc(NC(=O)NC2CCN(c3ccnc(Nc4cc(OC)c(OC)c(OC)c4)n3)C2)c1 (stereo not shown) [GSK1379763],89%
18,O=C(Nc1n[nH]c2nc(-c3ccc(O)cc3)ccc12)C1CC1 [SB-710363],55%
19,CN1CCN(CCCNc2nccc(-c3c(-c4ccc(F)cc4)nn4cc(C(F)(F)F)ccc34)n2)CC1 [GW621581],0%

row,SMILES,%Inh
1,c1ccc(-c2n[nH]cc2Nc2ccnc3ccccc23)nc1 [GW694077],0%
2,CCc1ccc(-c2ccc3c(c2)-c2c(cnn2C)S(=O)(=O)N3C)cc1,5%
3,NCCCC(NC(=O)c1cc(Br)c(-c2ccnc3[nH]ccc23)s1)c1ccccc1.O=C(O)C(F)(F)F.O=C(O)C(F)(F)F (stereo not shown) [GSK1287544],0%
4,Nc1ncc(-c2cccnc2)c2scc(-c3ccc4c(c3)CCN4C(=O)Cc3ccccc3)c12 [GSK683281],0%
5,Cl.c1ccc(-c2ccc3c(Nc4ccc5[nH]ncc5c4)ccnc3c2)nc1 [GW440137],57%
6,Cc1ccc(C)c(NC(=O)NC2CCN(c3ccnc(Nc4ccc(F)cc4)n3)C2)c1 (stereo not shown) [GSK1379720],0%
7,COc1cc(Nc2nccc(-c3c(-c4cccc(NC(=O)c5c(F)cccc5F)c4)nn4ccccc34)n2)cc(OC)c1OC [GSK323521],7%
8,Fc1ccc(-c2ncn(C3CCNCC3)c2-c2ccnc(Oc3ccc(-c4ccccc4)cc3)n2)cc1 [SB-245391],19%
9,COc1cc(Nc2ncc3c(C)nc(-c4cc5ccccc5[nH]4)n3n2)cc(OC)c1OC [GW869516],9%
10,Clc1ccc(-c2nn3ncccc3c2-c2ccnc(Nc3ccc4c(c3)OCCO4)n2)cc1 [GW829116],14%
11,c1ccc(-c2cnc3nccnn23)cc1 [AH20685],0%
12,O=C(Nc1ccccc1F)NC1CCN(c2ccnc(Nc3ccc(F)cc3)n2)CC1 [GSK1379800],0%
13,Cc1occc1-c1ncc(OC[C@@H](N)Cc2c[nH]c3ccccc23)cc1-c1ccc2[nH]nc(C)c2c1.O=C(O)C(F)(F)F [GSK682037],0%
14,C[C@@H]1CC[C@@H](C(=O)Nc2ccccc2)CN1c1cc(-c2ccc3c(N)n[nH]c3c2)nc(N)n1 [GSK2286062],0%
15,COc1cc(Nc2nccc(-c3c(-c4cccc(NC(=O)c5c(F)cccc5F)c4)nn4ncccc34)n2)cc(OC)c1OC [GSK327238],0%
16,C[C@@H](Oc1cc(-n2cnc3cc(-c4ccnc(NCCS(C)(=O)=O)c4)ccc32)sc1C(N)=O)c1ccccc1Cl [GSK907232],0%
17,CN1CCN(Cc2cccc(-c3ccc4c(Nc5ccc(Oc6ccccc6)cc5)ccnc4c3)c2)CC1 [GW578342],0%
18,Cc1ccc(S(=O)(=O)Nc2ccc(Nc3nccc(Nc4cccc5[nH]ncc45)n3)cc2)cc1 [GSK581271],0%
